Bioassay records as filed in PubChem.
Most compounds without a hit are left out; they make up all but 5.4% or so of the library.
Sm TGR block = S. mansoni TGR enzyme inhibition. purified TGR, DTNB reduction, TNB absorbance 405 nm. Q962Y6. Potency, µM (highest dose often 114 µM), most hits filed as inhibitors. 360,000 tested, 3% active; active = well fitted inhibition curve with a large enough effect; inconclusive = small, poorly fitted or top-dose-only effect; inactive = no such curve, though single readings can be large or run the other way; note: nearly all actives have a fitted effect of over 60% in size
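First, TGR (20 nM dispensed) and NADPH were mixed with compound. Second, a 15 min room-temperature incubation followed. Third, further NADPH and then DTNB were added to start the reaction. Finally, TNB absorbance was monitored kinetically.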
VACV mCherry inh = vaccinia inhibition (mCherry reporter); AID 720579; 310,000 tested, 0.63% active; Vaccinia virus mCherry reporter infection, fluorescence; Potency, µM (doses to about 36.5 µM), usual class: inhibitors; calls by dose curve; tested in A549 cells; note: nearly all actives have a fitted effect of over 35% in size
Vaccinia Venus = vaccinia inhibition (Venus reporter) | 330,000 tested, 0.46% active | Vaccinia virus Venus reporter expression, fluorescence | Potency, µM (series often up to 36.5 µM), actives largely listed as inhibitors; calls by dose curve; tested in A549 cells; note: nearly all actives have a fitted effect of over 30% in size
Lassa entry inh = Lassa virus entry inhibition; Lassa virus pseudotype entry inhibition, cell reporter; Potency, µM (doses to about 37.9 µM), hits mostly inhibitors; 300,000 tested, 1.2% active; AID 540256; calls by dose curve; tested in HEK293 cells; note: nearly all actives have a fitted effect of over 50% in size
Marburg entry inh = inhibitors of Marburg virus binding or cell entry | Marburg virus pseudotyped entry inhibition, cell reporter | Potency, µM (highest dose often 37.8 µM), hits mostly inhibitors | 300,000 tested, 1.8% active | AID 540276; calls by dose curve; tested in HEK293 cells
FMDV antiviral = foot and mouth disease virus antiviral activity | FMDV antiviral cell-based qHTS | Potency, µM (doses to about 57.9 µM), usual class: inhibitors | 410,000 tested, 1.2% active | AID 1159524; calls by dose curve; tested in HEK293T cells; note: read-out not given here; nearly all actives have a fitted effect of over 45% in size
Of the large screens only hits and unclear results are named; the others gave an inactive call.

Cc1ccccc1-c1cc(C(=O)Nc2sc(C)c(C)c2C(N)=O)c2ccccc2n1	Lassa entry inh 15.8µM, Marburg entry inh inconclusive, FMDV antiviral inconclusive (no result: VACV mCherry inh)
Cc1ccc(CNCc2c(C(=O)O)n(Cc3ccc(C)cc3)c3cc(C)ccc23)cc1	VACV mCherry inh 11µM, Vaccinia Venus inconclusive, Lassa entry inh inconclusive (no result: Marburg entry inh)
CCCCNc1c(-c2ccc(SC(C)CC)c(OC)c2)nc2ccc(C)cn12 (centres undefined)	VACV mCherry inh inconclusive, Vaccinia Venus inconclusive, FMDV antiviral 22µM (no result: Lassa entry inh, Marburg entry inh)
COc1ccc(/C=N\NC(=O)c2ccccc2Br)cc1COc1c(F)c(F)cc(F)c1F	Vaccinia Venus inconclusive, Lassa entry inh inconclusive, Marburg entry inh 6.3µM
COc1ccc(Cn2c(=O)[nH]c3cc(C(=O)N4CCN(c5cc(C)ccc5C)CC4)ccc3c2=O)cc1	VACV mCherry inh inconclusive, Marburg entry inh inconclusive
CC(C)Cn1c(=O)c2sccc2n2c(CCCC(=O)N3CCN(c4ccc(F)cc4)CC3)nnc12	FMDV antiviral inconclusive (no result: Marburg entry inh)
COc1ccc(N2CC3=C(C2=O)C(c2ccc(O)c(OC)c2)NC(=O)N3C)cc1 (centres undefined)	none
O=C1CC(C(=O)N2CCC(N3CCC(C(=O)NC4CC4)CC3)CC2)c2ccccc21 (centres undefined)	Sm TGR block 39.8µM (no result: VACV mCherry inh, Vaccinia Venus, Lassa entry inh, Marburg entry inh)
COc1ccc([N+](=O)[O-])cc1NCc1cccc([N+](=O)[O-])c1	VACV mCherry inh inconclusive, Vaccinia Venus 10µM, Lassa entry inh inconclusive
COc1ccc(CN2CCOc3ccc(CN4CCCCC4CO)cc3C2)c(OC)c1 (centres undefined)	none (no result: Sm TGR block, Lassa entry inh, Marburg entry inh)
CCOC(=O)c1ccc(N2C(=O)c3n[nH]c(-c4cccs4)c3C2c2cccc(F)c2)cc1 (centres undefined)	Lassa entry inh inconclusive, Marburg entry inh inconclusive, FMDV antiviral inconclusive
COc1ccccc1N1CCN(c2nc(-c3ccc(C)cc3)nc3ccccc23)CC1	FMDV antiviral inconclusive (no result: Marburg entry inh)
CC(C)CCNC(=O)c1ccc(C2SCC(=O)N2Cc2ccco2)cc1 (centres undefined)	Sm TGR block 25.1µM, Lassa entry inh inconclusive (no result: VACV mCherry inh, Vaccinia Venus)
O=C(CN1CCOC1=O)N1CCCC(N2CCN(c3cccc(C(F)(F)F)c3)CC2)C1 (centres undefined)	Sm TGR block 39.8µM (no result: VACV mCherry inh, Vaccinia Venus, Lassa entry inh, Marburg entry inh)
CCN(CC)S(=O)(=O)c1cccc(C(=O)Nc2nc3cc4c(cc3s2)OCCO4)c1	VACV mCherry inh inconclusive, Vaccinia Venus inconclusive, Lassa entry inh inconclusive, Marburg entry inh 18µM, FMDV antiviral 13µM
CC(C)CCNC(=O)CN1C(=O)CCn2nc(-c3cn(C)c4ccccc34)cc21	none (no result: Marburg entry inh)
Cc1cccc(N2CCN(C(=O)c3sc4nc5n(c(=O)c4c3C)CCC5)CC2C)c1 (centres undefined)	FMDV antiviral inconclusive (no result: Marburg entry inh)
CCOC(=O)N1C(=O)[C@](CC)(c2ccccc2)N1C(=O)OCC	Sm TGR block 2.82µM, VACV mCherry inh inconclusive (no result: Lassa entry inh, Marburg entry inh)
O=C(NCCc1nnc2n1CCN(Cc1ccc(F)cc1)CC2)c1ccc(F)cc1	none (no result: Sm TGR block, Lassa entry inh, Marburg entry inh)
CCOc1ccc(NC(=O)CN2CCCC2c2cccs2)cc1S(=O)(=O)N1CCCC1 (centres undefined)	none (no result: VACV mCherry inh, Vaccinia Venus, Lassa entry inh, Marburg entry inh)
O=C(C#Cc1cccc([N+](=O)[O-])c1)c1ccccc1	none (no result: VACV mCherry inh, Vaccinia Venus, Lassa entry inh, Marburg entry inh, FMDV antiviral)
COc1ccc(C(=O)C=Cc2ccc(OCc3ccccc3)c(OC)c2)cc1OC	VACV mCherry inh inconclusive, Vaccinia Venus 11µM, FMDV antiviral inconclusive (no result: Sm TGR block, Lassa entry inh, Marburg entry inh)
COc1cc(/C=N/NC(=O)c2cccc([N+](=O)[O-])c2)ccc1OCc1ccccc1	none (no result: VACV mCherry inh, Vaccinia Venus)
Cc1cccc(C(CC(=O)N2CCCC2)c2ccccc2)c1O (centres undefined)	none (no result: VACV mCherry inh)
CCc1cccc(CC)c1NC(=S)NCCc1ccc(O)c(O)c1	Sm TGR block inconclusive (no result: VACV mCherry inh, Vaccinia Venus, Lassa entry inh, Marburg entry inh)
Cc1nnc(N2CCCC(C(=O)NCCc3ccc(Cl)cc3)C2)c2nn(-c3ccccc3)c(C)c12 (centres undefined)	none (no result: Marburg entry inh)
CSCC[C@H](NC(=O)OC(C)(C)C)C(=O)N/N=C/c1ccc2nccnc2c1	Marburg entry inh 3.16µM
O=C(c1ccc(Br)cc1)c1cc([N+](=O)[O-])ccc1N1CCCCC1	Lassa entry inh inconclusive, Marburg entry inh 0.73µM (no result: VACV mCherry inh, Vaccinia Venus)
Cc1ccc(CC2C(=O)N(C)C(=O)N(C)C2=O)s1	Sm TGR block 39.8µM (no result: VACV mCherry inh, Vaccinia Venus)
O=C(c1nn2c(C(F)(F)F)cc(-c3cccs3)nc2c1Br)N1CCCc2ccccc21	none
C#CCOCCOCCOCCNc1nc(N2CCN(C(=O)[C@H](CCC(=O)O)n3cc(C(N)CC(C)C)nn3)CC2)nc(N2CCN(C(=O)[C@H](Cc3ccc(O)cc3)n3cc(C(N)CC(C)C)nn3)CC2)n1 (some centres undefined)	none (no result: Lassa entry inh, Marburg entry inh)
O=C1NN(c2ccc(F)c(Cl)c2)C(=O)/C1=C\c1cccc(OC(=O)c2cccs2)c1	FMDV antiviral 28.2µM (no result: VACV mCherry inh)
Cc1ccc(Nc2c(-c3ccc(C)o3)nc3cccc(C)n23)cc1	Marburg entry inh inconclusive
O=C1NC(=S)N(c2ccccc2)C(=O)/C1=C/c1ccco1	Sm TGR block 14.1µM, Marburg entry inh inconclusive, FMDV antiviral 35.5µM
O=C(C[N+]1(CC#Cc2ccccc2)CCCCC1)c1ccccc1	none (no result: VACV mCherry inh, Vaccinia Venus, Lassa entry inh, Marburg entry inh)
CCN(CC)C1CC(=O)N(c2cccc(Cl)c2)C1=O (centres undefined)	Sm TGR block 3.98µM
COCC(=O)Nc1cc(C(=O)NC2Cc3ccccc3C2)cc2nc(-c3cccnc3)n(C)c12	none (no result: Sm TGR block, Lassa entry inh, Marburg entry inh)
C=CCSc1nc2sc(C)c(C)c2c(=O)n1CC=C	Sm TGR block 16µM (no result: VACV mCherry inh, Vaccinia Venus)
O=C(Cn1ccc(C(F)(F)F)n1)Nc1ccc(S(=O)(=O)NCc2ccco2)cc1	Sm TGR block 45µM
COc1ccccc1CNC(=O)C(=O)Nc1nccs1	Sm TGR block 44.7µM
OC(C#Cc1ccccn1)c1cccs1 (centres undefined)	Sm TGR block 1.41µM, Marburg entry inh inconclusive
Cc1oc2ccc(O)c(CN3CCCC3)c2c1C(=O)Nc1cccc(Cl)c1C	none
O=C1CC(c2ccc(O)c(O)c2)Oc2c1ccc(O)c2O (centres undefined)	Sm TGR block 56µM (no result: Lassa entry inh, Marburg entry inh)
O=C(c1ccccc1)n1nnc2ccccc21	Sm TGR block 16µM
Cc1cc(=O)n2c3c(sc2n1)C(=O)N(Cc1ccccc1)C3=O	Sm TGR block 1.1µM (no result: VACV mCherry inh, Vaccinia Venus, Lassa entry inh, Marburg entry inh, FMDV antiviral)
Cc1ccc2c(c1)sc[n+]2Cc1ccccc1	Sm TGR block 5.6µM, Marburg entry inh inconclusive (no result: VACV mCherry inh, Vaccinia Venus)
S=C(NCc1ccccc1)Nc1nccs1	Sm TGR block 3.16µM, Marburg entry inh inconclusive
Cc1ccc(NC(=O)Cn2c(=O)n(Cc3ccccc3)c(=O)c3c2c2cc(C)ccc2n3C)cc1	none (no result: Marburg entry inh)
Cc1cc(C)cc(NC(=O)/C(C#N)=C/c2cn(CC(=O)NCc3ccco3)c3ccccc23)c1	VACV mCherry inh inconclusive, Vaccinia Venus 5.6µM, Lassa entry inh inconclusive, Marburg entry inh inconclusive, FMDV antiviral inconclusive
